The source made the active and inactive calls. Rule for the calls: active = hit-call score of the fitted dose curve at least 0.9, where 1 is the maximum; inactive = score below 0.9.
Legend:
[1] = read-out: Interleukin-1 alpha (IL1a), IL1A (gene 3552); assay: BSK_LPS_IL1a: BioMAP Diversity Plus: LPS Assay for Interleukin-1 alpha (IL1a) Biomarker Activity (AID 2283080); conditions: primary human HUVEC with PBMC; actives raise or lower the signal
Procedure, shortened: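 Human umbilical vein endothelial cells co-cultured with peripheral blood mononuclear cells were LPS-stimulated and exposed to test chemicals for 24 h. IL-1 alpha was quantified by ELISA, with bidirectional curve fitting against DMSO as the negative control and baseline.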

[2] = read-out: Monocyte Chemoattractant Protein-1 (MCP1), CCL2 (gene 6347); assay: BSK_LPS_MCP1: BioMAP Diversity Plus: LPS Assay for Monocyte Chemoattractant Protein-1 (MCP1) Biomarker Activity (AID 2283081); conditions: primary human HUVEC with PBMC; actives raise or lower the signal;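 for AC50: secreted MCP-1 protein quantified by ELISA in culture supernatant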
Procedure, shortened: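 HUVEC plus PBMC co-culture (human primary cells, LPS system) exposed to test chemical for 24 h; MCP-1 measured by ELISA. Bidirectional curve fitting against DMSO baseline; parallel SRB total-protein staining flags overt cytotoxicity.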

[3] = BSK_LPS_PGE2: BioMAP Diversity Plus: LPS Assay for Prostaglandin E2 (PGE2) Biomarker Activity (AID 2283082); conditions: primary human HUVEC with PBMC; actives raise or lower the signal;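 for AC50: secreted prostaglandin E2 measured by ELISA in LPS-stimulated co-culture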
Procedure, shortened: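 Endpoint derived from bidirectional curve fitting versus DMSO of ELISA-measured PGE2 in LPS-stimulated human primary vascular co-culture (HUVEC with PBMC) harvested at 24 h.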

[4] = read-out: Macrophage colony-stimulating factor (MCSF), CSF1 (gene 1435); assay: BSK_LPS_MCSF: BioMAP Diversity Plus: LPS Assay for Macrophage colony-stimulating factor (MCSF) Biomarker Activity (AID 2283083); conditions: primary human HUVEC with PBMC; actives raise or lower the signal
Procedure, shortened: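 Human umbilical vein endothelial cells co-cultured with peripheral blood mononuclear cells were exposed to compound for 24 h. M-CSF levels were measured by ELISA, and bidirectional curve fitting used DMSO as the negative control and baseline.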

[5] = read-out: Tissue Factor, F3 (gene 2152); assay: BSK_LPS_TissueFactor: BioMAP Diversity Plus: LPS Assay for Tissue Factor Biomarker Activity (AID 2283084); conditions: primary human HUVEC with PBMC; actives raise or lower the signal
Procedure, shortened: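 Human umbilical vein endothelial cells co-cultured with peripheral blood mononuclear cells were dosed and stimulated with LPS. Cell-surface CD142 was quantified by ELISA at 24 h. Activity was fitted bidirectionally against DMSO baseline.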

[6] = read-out: Tumor necrosis factor (Homo sapiens) (UniProt P01375); assay: BSK_LPS_TNFa: BioMAP Diversity Plus: LPS Assay for Tumour Necrosis Factor alpha (TNFa) Biomarker Activity (AID 2283085); conditions: primary human HUVEC with PBMC; actives raise or lower the signal
Procedure, shortened: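 Primary human vascular co-culture of HUVEC and PBMC; TNFa ELISA 24 h after treatment, analysed as increase or decrease relative to DMSO control.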

[7] = read-out: Vascular cell adhesion molecule 1 (VCAM1), VCAM1 (gene 7412); assay: BSK_LPS_VCAM1: BioMAP Diversity Plus: LPS Assay for Vascular cell adhesion molecule 1 (VCAM1) Biomarker Activity (AID 2283086); conditions: primary human HUVEC with PBMC; actives raise or lower the signal
Procedure, shortened: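 Primary human vascular co-culture (umbilical vein endothelium plus PBMC) stimulated with LPS received chemical; 24 h later VCAM-1 was read by ELISA. Overt cytotoxicity was assessed by sulforhodamine B staining of parallel cultures at the same time point.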

CD38, CD38 (gene 952) = assay: BSK_SAg_CD38: BioMAP Diversity Plus: SAg Assay for CD38 Biomarker Activity (AID 2283087); conditions: primary human HUVEC with PBMC; actives raise or lower the signal
Procedure, shortened: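 Fluorescence ELISA of cell-surface CD38 served as the read-out, with either increase or decrease fitted against DMSO controls. Cells were a human umbilical vein endothelium plus PBMC co-culture under SEB/TSST-1 stimulation, measured 24 h after dosing.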

CD69, CD69 (gene 969) = assay: BSK_SAg_CD69: BioMAP Diversity Plus: SAg Assay for CD69 Biomarker Activity (AID 2283089); conditions: primary human HUVEC with PBMC; actives raise or lower the signal;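 for AC50: cell surface CD69 protein quantified by ELISA with fluorescence detection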
Procedure, shortened: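 Values derive from bidirectional fitting relative to DMSO vehicle. Cells: umbilical vein endothelium plus peripheral blood mononuclear cells, treated 24 h before fluorescent ELISA for CD69.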

[8] = read-out: Monocyte Chemoattractant Protein-1 (MCP1), CCL2 (gene 6347); assay: BSK_SAg_MCP1: BioMAP Diversity Plus: SAg Assay for Monocyte Chemoattractant Protein-1 (MCP1) Biomarker Activity (AID 2283090); conditions: primary human HUVEC with PBMC; actives raise or lower the signal
Procedure, shortened: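 MCP-1 levels in the endothelial–PBMC SAg co-culture were quantified by ELISA at 24 h post-dosing; both increases and decreases versus DMSO scored. Cytotoxicity monitored by SRB total protein in parallel cultures.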

[9] = read-out: E-selectin (Homo sapiens) (UniProt P16581); assay: BSK_SAg_Eselectin: BioMAP Diversity Plus: SAg Assay for Eselectin Biomarker Activity (AID 2283091); conditions: primary human HUVEC with PBMC; actives raise or lower the signal
Procedure, shortened: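 HUVEC co-cultured with PBMC, compound dosed then read at 24 h; E-selectin measured by ELISA. Activity fitted bidirectionally against DMSO as negative control and baseline.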

[10] = read-out: Monokine induced gamma interferon (MIG), CXCL9 (gene 4283); assay: BSK_SAg_MIG: BioMAP Diversity Plus: SAg Assay for Monokine induced gamma interferon (MIG) Biomarker Activity (AID 2283092); conditions: primary human HUVEC with PBMC; actives raise or lower the signal
Procedure, shortened: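 Values reflect bidirectional fitting of ELISA-measured MIG against DMSO vehicle, taken 24 h after dosing of a co-culture of human umbilical vein endothelial cells and peripheral blood mononuclear cells.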

[11] = BSK_SAg_PBMCCytotoxicity: PBMC Cytotoxicity Assessment in the BioMAP Diversity Plus: SAg Assay (AID 2283093); conditions: primary human HUVEC with PBMC;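 note: PBMC viability measured as Alamar Blue reduction fluorescence at 546/580 nm; fitted both ways against DMSO so a hit may be loss or gain of signal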;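 for AC50: PBMC superantigen activated with SEB plus TSST-1 one hour after compound addition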
Procedure, shortened: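 Compound added to 75,000 PBMC/well for 1 h; SEB and TSST-1 then added at 20 ng/mL final each; 90 h incubation; Alamar Blue 6 h; read 546/580 nm ex/em. Activity fitted bidirectionally relative to DMSO baseline.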

[12] = read-out: Interleukin-8 (IL8), CXCL8 (gene 3576); assay: BSK_SAg_IL8: BioMAP Diversity Plus: SAg Assay for Interleukin-8 (IL8) Biomarker Activity (AID 2283094); conditions: primary human HUVEC with PBMC; actives raise or lower the signal
Procedure, shortened: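 In this co-culture of human umbilical vein endothelium with peripheral blood mononuclear cells, IL-8 is assayed by ELISA at 24 h. DMSO serves as baseline for bidirectional curve fitting.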

[13] = BSK_SAg_Proliferation: Cell Proliferation Assessment in the BioMAP Diversity Plus: SAg Assay (AID 2283095); conditions: primary human HUVEC with PBMC;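 note: relative cell number as total protein by SRB absorbance in sub-confluent culture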
Procedure, shortened: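 Readout is SRB-stained protein (560 nm) in a primary human HUVEC and PBMC co-culture; sub-confluent cultures are read at 96 h. Activity is fitted bidirectionally using DMSO as baseline.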

[14] = BSK_SAg_SRB: Viability Assessment in the BioMAP Diversity Plus: SAg Assay (AID 2283096); conditions: primary human HUVEC with PBMC;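 note: cells read one day after compound addition; hits may be either gain or loss of signal compared with DMSO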
Procedure, shortened: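 Total protein by sulforhodamine B staining, 24 h after dosing, in HUVEC–PBMC co-culture; DMSO-referenced bidirectional fitting.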

CD40, CD40 (gene 958) = assay: BSK_SAg_CD40: BioMAP Diversity Plus: SAg Assay for CD40 Biomarker Activity (AID 2283088); conditions: primary human HUVEC with PBMC; actives raise or lower the signal
Procedure, shortened: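 Human umbilical vein endothelial cells co-cultured with PBMC; CD40 levels measured by ELISA with fluorescence read-out 24 h after chemical dosing. Gain or loss of signal fitted bidirectionally against DMSO baseline.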

Measured: AC50

Chain of Tumor necrosis factor (Homo sapiens) (P01375 whole entry, looked up): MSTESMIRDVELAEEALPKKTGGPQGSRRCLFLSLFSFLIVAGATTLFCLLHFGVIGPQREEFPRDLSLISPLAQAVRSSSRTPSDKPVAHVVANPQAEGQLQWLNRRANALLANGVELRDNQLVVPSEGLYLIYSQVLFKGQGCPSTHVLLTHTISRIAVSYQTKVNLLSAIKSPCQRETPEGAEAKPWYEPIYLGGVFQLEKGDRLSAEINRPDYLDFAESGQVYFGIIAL
Chain of E-selectin (Homo sapiens) (P16581 whole entry, looked up): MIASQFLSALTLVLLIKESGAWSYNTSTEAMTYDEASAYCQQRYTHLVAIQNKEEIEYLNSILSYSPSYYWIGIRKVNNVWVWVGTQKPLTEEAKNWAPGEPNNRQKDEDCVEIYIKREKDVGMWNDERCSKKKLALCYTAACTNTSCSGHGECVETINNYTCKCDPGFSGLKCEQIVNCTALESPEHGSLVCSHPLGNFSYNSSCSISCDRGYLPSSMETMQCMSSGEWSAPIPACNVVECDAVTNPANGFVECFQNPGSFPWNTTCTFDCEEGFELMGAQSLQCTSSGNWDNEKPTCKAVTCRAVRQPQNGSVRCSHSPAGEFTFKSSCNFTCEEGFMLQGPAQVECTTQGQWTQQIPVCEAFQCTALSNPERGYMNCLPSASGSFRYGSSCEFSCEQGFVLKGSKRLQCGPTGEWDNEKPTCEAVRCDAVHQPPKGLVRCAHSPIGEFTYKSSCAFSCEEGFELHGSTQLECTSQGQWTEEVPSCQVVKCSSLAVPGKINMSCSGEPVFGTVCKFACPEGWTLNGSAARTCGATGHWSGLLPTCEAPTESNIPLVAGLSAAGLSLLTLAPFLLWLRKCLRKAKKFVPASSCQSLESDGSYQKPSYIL

CC(C)[N+](C)(CCOC(=O)C1c2ccccc2Oc2ccccc21)C(C)C
inactive: [1] | [2] | [3] | [4] | [5] | [6] | [7] | CD38, CD38 (gene 952) | CD69, CD69 (gene 969) | [8] | [9] | [10] | [11] | [12] | [13] | [14]

CC(C)c1cccc(C(C)C)c1N
inactive: [1] | [2] | [3] | [4] | [5] | [6] | [7] | CD38, CD38 (gene 952) | CD40, CD40 (gene 958) | [8] | [9] | [10] | [11] | [12] | [13] | [14]

CC(CCC(=O)O)(c1ccc(O)cc1)c1ccc(O)cc1
inactive: [1] | [2] | [3] | [4] | [5] | [6] | [7] | CD38, CD38 (gene 952) | CD40, CD40 (gene 958) | [8] | [9] | [10] | [11] | [12] | [13] | [14]

CC=C(C)C=CC=C(C)C
active: [7] 20 µM | CD38, CD38 (gene 952) 13.7 µM | CD69, CD69 (gene 969) 18.7 µM | [8] 2.58 µM | [9] 23.4 µM | [12] 6.5 µM | [13] 26.5 µM
inactive: [1] | [2] | [3] | [4] | [5] | [6] | [10] | [11] | [14]

CC(Cl)COP(=O)(OCC(C)Cl)OCC(C)Cl (centres undefined)
inactive: [1] | [2] | [3] | [4] | [5] | [7] | CD38, CD38 (gene 952) | CD40, CD40 (gene 958) | [8] | [9] | [10] | [11] | [12] | [13] | [14]
active: [6] 1.31 µM

CCN1CN(CC)CN(CC)C1
inactive: [1] | [2] | [3] | [4] | [5] | [7] | CD38, CD38 (gene 952) | CD40, CD40 (gene 958) | [8] | [9] | [10] | [11] | [12] | [14]
active: [6] 2.22 µM | [13] 36.3 µM

C=CC(=O)OCCCCCCOC(=O)C=C
active: [1] 8.11 µM | [2] 4.29 µM | [3] 2.13 µM | [4] 5.31 µM | [5] 9.18 µM | [6] 3.96 µM | [7] 5.81 µM | CD38, CD38 (gene 952) 3.8 µM | CD40, CD40 (gene 958) 11 µM | CD69, CD69 (gene 969) 2.98 µM | [8] 11 µM | [9] 5.55 µM | [10] 7.05 µM | [11] 3.97 µM | [12] 0.714 µM | [13] 0.89 µM | [14] 20 µM

Fc1ccc(Br)cc1
inactive: [1] | [2] | [3] | [4] | [5] | [6] | [7] | CD38, CD38 (gene 952) | CD69, CD69 (gene 969) | [8] | [9] | [10] | [11] | [12] | [13] | [14]

From PubChem BioAssay (EPA / NIEHS)
